This passage reports growth results from PubChem BioAssay (NCI).

The panel holds about 83,000 compounds, 20% with a hit somewhere; the sample as a whole holds those more often.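 Note: values are percent growth. 100 is the growth of untreated cells, values between 100 and 0 indicate rising inhibition; between -100 and 0 indicates cell death.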 A number with no mark means an inactive call. Activity calls are given as the source filed them. Rule for the calls: active = growth percent below 10; inactive = the rest.

Test in all cases: NCI-60 one-dose screen, 48 h (100 = growth as untreated, 0 = no growth, -100 = all killed)
Common to all, as to conditions: 10 µM unless noted

Test [1] deals with BT-549 breast.
In test [2] the test system is MDA-MB-435 melanoma.
Test [3] relates to SW-620 colon.
The subject of test [4] is MCF7 breast.
Test [5] concerns HCT-116 colon.
Test [6] concerns HCC-2998 colon.
Test [7] has as its system KM12 colon.

In the case of `COc1cc(/C=C/C(=O)c2cc(OC)c(OC)c(OC)c2)ccc1OCc1ccc(F)cc1`, the growth in test [1] is 8.09% (active); in test [2] it was 52.9%; in test [3] it was 16.9%; in test [4] it was 10.8%; in test [5], 5.57% (active); in test [6] it was 40.2%. Moreover, the growth in test [7] is 19%.

For `CCN1CCN(/C(=N\c2sc(-c3ccccc3)nc2-c2ccccc2)c2ccccc2)CC1`, the growth was 90.9% in test [1]; 88% in test [2]; 84.9% in test [3]; 67.3% in test [4]; 62.4% in test [5]; 77.1% in test [6]. Moreover, the growth in test [7] was 59.8%.

Consider `CN1CCc2c(sc3ncnc(N/N=C/c4ccc(Cl)c(Cl)c4)c23)C1`, for which the growth in test [1] was 42.2%; in test [2], 11.6%; in test [3] it was -68.4% (active); in test [4], -47.2% (active); in test [5] it was -64.5% (active); in test [6], -47.9% (active). Also, the growth in test [7] is 22.8%.

In the case of `c1ccc2c(NCCCN3CCOCC3)c3oc4ccccc4c3nc2c1`, the growth is 3.61% (active) in test [1]; -11.9% (active) in test [2]; -0.873% (active) in test [3]; 0.0447% (active) in test [4]; -20.1% (active) in test [5]; -28% (active) in test [6]. Further, the growth in test [7] was 2.04% (active).

In the case of `Clc1ccc2c(NCCCn3ccnc3)c3oc4ccccc4c3nc2c1`, the growth was 81.2% in test [1]; 32.2% in test [2]; 21.5% in test [3]; 18.2% in test [4]; 14% in test [5]; 40.8% in test [6]. The growth in test [7] was 30.1%.

In the case of `O=C1Nc2ccc(Cl)cc2/C1=C/c1ccc(OCC(=O)c2ccc(Br)cc2)cc1`, the growth is 118% in test [1]; 99.1% in test [2]; 89.9% in test [3]; 80.1% in test [4]; 95.5% in test [5]; 99.5% in test [6]. For the same compound, the growth in test [7] was 59.1%.

With `O=C(CSc1nc2sc3c(c2c(=O)n1-c1ccc(Cl)cc1)CCCC3)N/N=C/c1ccc(F)cc1`, the growth was 116% in test [1]; 86.9% in test [2]; 61.9% in test [3]; 74.7% in test [4]; 99.7% in test [5]; 112% in test [6]. Besides, the growth in test [7] was 90.1%.

Consider `CCCSc1nc(Nc2ccc(/C(C)=N\NC(N)=S)cc2)c(C#N)c(-c2ccc(OC)cc2)n1`, for which the growth in test [1] was 82%; in test [2] it was 70.7%; in test [3], 103%; in test [4] it was 69.1%; in test [5], 45.3%; in test [6], 110%. Also, the growth in test [7] was 84.7%.

Turning to `COc1ccc(-c2cc(C(=O)N=Nc3c(O)[nH]c4ccccc34)c3ccccc3n2)cc1OC`, the growth in test [1] was 113%; in test [2], 98.1%; in test [3] it was 93.8%; in test [4], 89.9%; in test [5], 101%; in test [6] it was 97.8%. In addition, the growth in test [7] is 92%.

On to `CN(C)CCCNc1c2ccc(Cl)cc2nc2c1oc1ccc(Cl)cc12`, for which the growth in test [1] was 79.9%; in test [2], -74.3% (active); in test [3] it was -79% (active); in test [4], -76.4% (active); in test [5], -93.7% (active); in test [6], -85.1% (active). In test [7], the growth is -56.3% (active).

On to `Nc1nc(N)c2c(n1)NC(c1ccc(C(F)(F)F)cc1)CC(c1ccc(Nc3nc(NCCO)nc(Nc4ccc(Cl)cc4)n3)cc1)=N2` (stereo not drawn), for which the growth in test [1] is -28.7% (active); in test [2] it was -61.5% (active); in test [3] it was -66.6% (active); in test [4], -52.5% (active); in test [5] it was -85.3% (active); in test [6] it was -86.6% (active). For the same compound, the growth in test [7] was -65.3% (active).

Turning to `COc1ccc(-c2nc3ccc(-c4nnc(SCC(=O)Nc5ccc(C(=O)/C=C/c6ccccc6)cc5)o4)cc3[nH]2)cc1OC`, the growth is 94.1% in test [1]; 106% in test [2]; 104% in test [3]; 78.3% in test [4]; 89.7% in test [5]; 123% in test [6]. For the same compound, the growth in test [7] was 99%.

For the compound `CN(C)CCCOc1c2ccccc2nc2c1oc1ccc(Cl)cc12`, the growth is 19.2% in test [1]; -19.8% (active) in test [2]; -3.7% (active) in test [3]; -16.6% (active) in test [4]; 10.9% in test [5]; 11.1% in test [6]. Besides, the growth in test [7] is 1.62% (active).

In the case of `CC(=O)Oc1ccccc1C(=O)Nc1ccc(C(=O)/C=C/c2cccs2)cc1`, the growth was 99.2% in test [1]; 97.8% in test [2]; 107% in test [3]; 93% in test [4]; 108% in test [5]; 109% in test [6]. In addition, the growth in test [7] is 102%.

For the compound `COc1cc(/C=C/C(=O)c2ccc(Cl)cc2)ccc1Oc1nc(NCCO)nc(N2CCOCC2)n1`, the growth in test [1] is 100%; in test [2], 109%; in test [3], 72.4%; in test [4] it was 67%; in test [5] it was 93.1%; in test [6], 100%. In test [7], the growth is 106%.

Consider `C#Cc1nc(C2=C(C)C(=O)/C(=N/OC(C)=O)C2)cs1`, for which the growth is 95% in test [1]; 94.8% in test [2]; 110% in test [3]; 68.4% in test [4]; 78.4% in test [5]; 117% in test [6]. The growth in test [7] was 46.8%.

Turning to `CN1CCN(Cc2ccc(NC(=O)c3cncc(C#Cc4cnc5[nH]ncc5c4)c3)cc2C(F)(F)F)CC1`, the growth is 73.3% in test [1]; 8.99% (active) in test [2]; 11.5% in test [3]; 52.6% in test [4]; 12.4% in test [5]; 45.7% in test [6]. Also, the growth in test [7] is 6.81% (active).

Consider `CN(C)c1ccc(/C=C2\Cc3c(F)ccc(Br)c3C2=O)cc1`, for which the growth in test [1] was 117%; in test [2] it was 92.7%; in test [3], 89.9%; in test [4], 39.8%; in test [5], 98.5%; in test [6], 104%. In test [7], the growth is 93.1%.

As to `CCN1CCN(S(=O)(=O)c2oc(-c3ccc(Cl)cc3)nc2C#N)CC1`, the growth was 93.6% in test [1]; 62.6% in test [2]; -23.6% (active) in test [3]; 31.3% in test [4]; 11.6% in test [5]; 115% in test [6]. In test [7], the growth is 91.7%.

As for `CS(=O)(=O)Nc1ccc(-c2nn(-c3ccc(S(C)(=O)=O)cc3)cc2/C=C/C(=O)c2ccc(NC(=O)CO[N+](=O)[O-])cc2)cc1`, the growth in test [1] is 98.7%; in test [2] it was 106%; in test [3] it was 113%; in test [4] it was 94.5%; in test [5], 103%; in test [6] it was 101%. The growth in test [7] is 106%.

As for `C#Cc1nc(C2=C(C)C(OC(C)=O)/C(=N/OC(C)=O)C2)cs1` (stereo not drawn), the growth in test [1] was -74.3% (active); in test [2], 88.9%; in test [3], 8.98% (active); in test [4], 25.9%; in test [5] it was 19.9%; in test [6], 105%. Besides, the growth in test [7] was -19.7% (active).

`COc1ccc(/C=C2\SC(=Nc3cc(C)[nH]n3)NC2=O)cc1`: the growth is 90.5% in test [1]; 92.4% in test [2]; 97.1% in test [3]; 85.5% in test [4]; 97.2% in test [5]; 99.8% in test [6]. Further, the growth in test [7] was 89.8%.

As for `C#Cc1nc(C2=C(C)C(O)CC2)cs1` (stereo not drawn), the growth in test [1] was 119%; in test [2], 105%; in test [3], 121%; in test [4] it was 85.1%; in test [5] it was 111%; in test [6], 115%. Further, the growth in test [7] was 63.9%.

Take `CCOC(=O)c1c(Nc2ccccc2)nn2c(N)c(C#N)c(-c3ccc(OC)cc3)nc12`: the growth was 52.6% in test [1]; 79% in test [2]; 94.7% in test [3]; 70.3% in test [4]; 77.8% in test [5]; 92.5% in test [6]. Further, the growth in test [7] was 83%.

`Clc1ccc(-c2cn3cc(Cc4ccc(Cl)c(Cl)c4)sc3n2)cc1`: the growth in test [1] was 88.9%; in test [2] it was 35%; in test [3] it was 51.7%; in test [4], 49.2%; in test [5] it was 54%; in test [6], 68.1%. Also, in test [7], the growth is 32.1%.

`CC(C)(C)Nc1nc2c(OCCc3ccccc3)cccn2c1-c1ccccc1Cl`: the growth in test [1] is 24%; in test [2], 7.76% (active); in test [3], 11.5%; in test [4], -10.6% (active); in test [5] it was 2.39% (active); in test [6] it was -0.61% (active). Also, the growth in test [7] was 4.49% (active).

With `COc1cc(/C=C/C(=O)c2ccc(C)cc2)ccc1Oc1nc(NCCO)nc(N2CCOCC2)n1`, the growth in test [1] was -58.8% (active); in test [2] it was 33.1%; in test [3], 3.05% (active); in test [4], 9.07% (active); in test [5], -77.2% (active); in test [6], 93.8%. In addition, the growth in test [7] was 20.2%.

Turning to `N#Cc1ccc(/C=N/NC(=O)c2[nH]c3ccc(Br)cc3c2-c2ccccc2)s1`, the growth in test [1] is -11.4% (active); in test [2], 1.78% (active); in test [3], 22.9%; in test [4], 5.58% (active); in test [5] it was -18.9% (active); in test [6] it was 21.8%. The growth in test [7] is 11%.

For `NS(=O)(=O)c1cccc(Nc2nc(SCC(=O)c3ccc([N+](=O)[O-])cc3)nc3ccccc23)c1`, the growth in test [1] is -4.45% (active); in test [2] it was 51.3%; in test [3], 69.2%; in test [4], 11.7%; in test [5], 36.8%; in test [6], 54.3%. The growth in test [7] is 38.4%.

For the compound `COc1cc(OC)c(C2SCC(=O)N2Nc2ncnc3ccccc23)cc1OC` (stereo not drawn), the growth was 105% in test [1]; 103% in test [2]; 105% in test [3]; 91.8% in test [4]; 107% in test [5]; 111% in test [6]. Besides, the growth in test [7] is 107%.

Regarding `COc1cc(-c2nc3ccc(-c4nnc(SCC(=O)Nc5ccc(C(=O)/C=C/c6ccc(Cl)cc6)cc5)o4)cc3[nH]2)cc(OC)c1OC`, the growth in test [1] was 84.4%; in test [2] it was 99%; in test [3], 100%; in test [4], 59.1%; in test [5], 81.5%; in test [6], 120%. The growth in test [7] is 90.9%.

On to `COc1ccc(/C=N/NC(=O)c2[nH]c3ccc(Br)cc3c2-c2ccccc2)o1`, for which the growth in test [1] is -15.5% (active); in test [2], -16.9% (active); in test [3] it was 21.6%; in test [4], 9.83% (active); in test [5], -18.8% (active); in test [6] it was 21.3%. Moreover, the growth in test [7] was 6.83% (active).

For the compound `Nc1c(C(=O)c2ccc(Br)cc2)oc2nc(-c3cnccn3)cc(-c3cccs3)c12`, the growth in test [1] was 103%; in test [2] it was 102%; in test [3] it was 98.8%; in test [4], 77.6%; in test [5] it was 96.8%; in test [6], 113%. In addition, the growth in test [7] was 99.8%.

`COc1ccc(COc2ccc(/C=C3/C(=O)Nc4cc(Cl)ccc43)cc2)cc1`: the growth in test [1] was 102%; in test [2] it was 97.6%; in test [3], 95.7%; in test [4], 82.1%; in test [5], 101%; in test [6], 100%. The growth in test [7] is 101%.
